This is a sample that favours compounds with a hit; in the whole collection about 2.7% have one here.
IDE act – boosts human insulin-degrading enzyme activity in HEK cells. AID 493087. FAbeta-B cleavage, fluorescence polarization; 0% vehicle, 100% cell-free pure enzyme wells. activation, % at 5.96 µM. P14735. actives 0.073% (n = 340,000);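 active = activation above the mean of all tested compounds plus 3 SD, set per screening campaign, cut at about 17% in these data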
CHT block – human CHT choline transport inhibition; B-score at 10 µM; actives 0.86% (n = 310,000); CHT-expressing cells, membrane potential dye, choline response; hits give low values; Q9GZV3;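 active = B-score over 3 SD under the library average, and starting fluorescence ratio not unusually high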;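 note: choline stimulus applied at its EC90 after an EC20 pre-addition; B-score computed on integrated fluorescence ratio after choline addition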
IDE cell inh – inhibits human insulin-degrading enzyme in HEK cells. P14735. FAbetaB cleavage, fluorescence polarization. inhibition, % at 5.59 µM. actives 0.41% (n = 320,000);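 active = percent inhibition above the average of all tested compounds plus 3 SD, set per screening campaign, cut at about 16% in these data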;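 note: IDE supplied by intact live HEK cells; FP after avidin binding of uncleaved biotin substrate so inhibition keeps polarization high; 0% = DMSO wells and 100% = 60 µM reference IDE inhibitor Ii1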
TMEM16A act – activators or potentiators of mouse TMEM16A chloride channel. actives 0.3% (n = 340,000). HEK293 TMEM16A/YFP-H148Q/I152L, iodide quench fluorescence; hits give low values. Q8BHY3. AID 623877. B-score at 10 µM;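 active = fluorescence-ratio B-score plate-corrected deviation score at least 3 library SD below zero, with starting fluorescence score within 5 deviations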;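 note: channel opened by trigger with iodide after compound preincubation; score built on the fluorescence ratio of max minus min over baseline; more negative score means more quench and so TMEM16A activation or potentiation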
Target sequence (Q8BHY3 whole entry, looked up): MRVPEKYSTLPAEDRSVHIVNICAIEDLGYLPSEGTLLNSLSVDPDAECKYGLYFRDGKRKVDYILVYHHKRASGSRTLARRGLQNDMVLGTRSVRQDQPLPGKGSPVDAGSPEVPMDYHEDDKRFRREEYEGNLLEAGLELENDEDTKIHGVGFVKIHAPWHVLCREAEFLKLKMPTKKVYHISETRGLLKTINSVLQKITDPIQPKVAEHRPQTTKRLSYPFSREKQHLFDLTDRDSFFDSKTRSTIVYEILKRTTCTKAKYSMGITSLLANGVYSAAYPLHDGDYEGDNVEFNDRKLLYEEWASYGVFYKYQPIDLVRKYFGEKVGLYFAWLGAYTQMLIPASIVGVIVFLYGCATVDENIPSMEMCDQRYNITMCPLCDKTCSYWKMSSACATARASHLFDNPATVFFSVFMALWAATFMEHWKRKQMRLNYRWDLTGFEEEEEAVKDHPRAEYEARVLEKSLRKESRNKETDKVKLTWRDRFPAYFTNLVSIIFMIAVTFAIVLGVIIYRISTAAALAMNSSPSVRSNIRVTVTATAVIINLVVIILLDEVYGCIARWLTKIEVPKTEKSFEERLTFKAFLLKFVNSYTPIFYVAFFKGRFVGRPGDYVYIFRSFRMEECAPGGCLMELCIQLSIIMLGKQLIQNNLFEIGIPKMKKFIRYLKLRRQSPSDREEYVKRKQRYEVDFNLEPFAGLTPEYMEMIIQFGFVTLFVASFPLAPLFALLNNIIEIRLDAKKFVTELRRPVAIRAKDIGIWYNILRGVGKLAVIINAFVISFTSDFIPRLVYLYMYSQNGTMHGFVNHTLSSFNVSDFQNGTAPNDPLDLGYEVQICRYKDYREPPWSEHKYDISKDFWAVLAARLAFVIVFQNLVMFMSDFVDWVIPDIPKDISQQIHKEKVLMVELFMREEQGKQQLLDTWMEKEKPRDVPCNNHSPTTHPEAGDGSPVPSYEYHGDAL
CHT PAM – allosteric activators of human choline transporter CHT. Q9GZV3. CHT-expressing cells, membrane potential dye, choline EC20; hits give high values; LV-AA mutant CHT in HEK293 cells. B-score at 10 µM. actives 0.49% (n = 310,000);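 active = initial fluorescence not abnormally high and integrated response B-score, plate-corrected, over 3 SD above library mean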
TMEM16A inh – blocks the mouse calcium-activated chloride channel TMEM16A | AID 588511 | normalized B-score (activity score, 25-100; higher = stronger inhibition) at 10 µM | actives 1.2% (n = 310,000) | HEK293 TMEM16A/YFP iodide influx fluorescence, ionomycin;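 active = ratio plate-corrected score three or more library SD toward inhibition, starting fluorescence score within five deviations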;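 note: score derived from kinetic fluorescence span divided by baseline fluorescence per well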
CHT activ conf – human CHT activation, confirmatory screen. shares compounds with CHT PAM. CHT-expressing cells, membrane potential dye fluorescence (FDSS); % of choline EC20–EC90 response window; HEK293 expressing CHT LV-AA mutant; choline added at its EC20. activation, % at 10 µM. actives 91% (n = 2,500). AID 504833;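 active = primary screen active, with duplicate mean activation above negative control mean plus 3 SD, cut at about 11% in these data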
HEK293 MP dye – CHT activator counter-screen hit in parental HEK293 cells | shares compounds with CHT PAM | membrane potential dye fluorescence (FDSS); measured after EC20 choline addition | ratio readout change at 10 µM, hits read low | actives 62% (n = 2,500) | AID 623908;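 active = duplicate-averaged ratio beyond 3 SD from buffer wells, up or down, though filed actives are nearly all decreases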
Numbers without * were called inactive; i = inactive; · = no result shown.

SMILES	IDE act	CHT block	IDE cell inh	TMEM16A act	CHT PAM	TMEM16A inh	CHT activ conf	HEK293 MP dye
COc1ccc(CNC(=O)C(c2cccs2)N(Cc2ccco2)C(=O)Cc2cccs2)cc1 (centres undefined)	3	i	3	i	6.6*	i	26*	i
CCC1CCCCN1CC(O)Cn1c2ccccc2n2c(=O)cc(C)c(C#N)c12 (centres undefined)	5	i	-3	i	7.7*	i	39*	-28*
CCOC(=O)N1CCN(C(=O)c2ccc(N(Cc3ccc(Cl)cc3)S(C)(=O)=O)cc2)CC1	-1	i	-3	i	8.8*	i	2	i
CC(OC(=O)c1snc(C(=O)NC2CCCCC2)c1N)C(=O)NC(C)(C)C (centres undefined)	3	i	5	i	i	i	·	·
CCN1CCN(c2c(Cl)cccc2NC(=O)c2ccco2)CC1	-2	i	1	i	7.6*	i	54*	-33*
CC1(C)CC(N2CCCC2)=CC(=[N+]2CCCCCC2)C1	2	i	11	i	8.6*	i	54*	i
CC(C)C(=O)N1CCN(c2ccccc2NC(=O)c2cccc(Cl)c2)CC1	1	i	7	i	6.6*	i	18*	i
COc1ccc(-c2cc(Cl)cc3c(=O)c4ccccc4n(C)c23)cc1F	1	i	-1	i	7.3*	i	26*	i
Cc1cc(C)c(S(=O)(=O)Cc2ccccc2)c(OC(C)C)n1	2	i	-2	i	i	i	·	·
O=C(Nc1ccccc1)N1CCN(c2nc(-c3ccccc3)ns2)CC1	-26	i	14	i	i	i	·	·
CCN(CC)c1ccc(/C=N/NC(=O)c2ccco2)cc1	5	i	1	i	i	i	31*	i
CC(=O)N(Cc1ccco1)C1(C(=O)NC2CCCCC2)CCCCC1	1	i	-2	i	i	i	·	·
COc1cc2cc(C)c(Br)c(OC)c2cc1OC	3	·	·	i	·	·	·	·
Nc1cnnc(N/N=C\c2ccccc2)c1Cl	-2	i	-3	i	6.4*	i	57*	-54*
O=S(=O)(/N=C(/Nc1cccnc1Cl)c1ccccc1)c1ccccc1	1	·	-3	i	·	·	·	·
C[n+]1ccn(CC(=O)c2cc(C(C)(C)C)c(O)c(C(C)(C)C)c2)c1	10	i	3	i	i	i	·	·
O=C(NCC(c1ccco1)N1CCc2ccccc21)c1cccc([N+](=O)[O-])c1 (centres undefined)	4	i	4	i	i	i	23*	i
Cc1cc(NCCN2CCOCC2)c2ccc3ccccc3c2n1	2	i	0	i	6.8*	i	39*	-41*
CC(C)c1ccccc1OCC(=O)Nc1ccccc1C(=O)N1CCOCC1	-1	i	6	i	i	i	·	·
CCCC(CCC)C(=O)Nc1ccc2c(c1)N(C(=O)CCN1CCN(C)CC1)c1ccccc1CC2	8	i	0	i	6.8*	i	19*	i
O=C1CCc2cc(S(=O)(=O)Nc3ccccc3F)ccc2N1	-2	·	8	i	·	·	·	·
O=C(Cn1c(-c2ccccc2)c[n+]2ccsc12)c1ccc(Br)cc1	3	i	3	i	i	i	42*	-34*
c1ccc2c(N3CCCCC3)nc(N3CCOCC3)nc2c1	4	i	9	i	6.7*	i	40*	-44*
Cc1ccc(CNC(=O)C(=O)NCCC2CCCCN2S(=O)(=O)c2ccccc2)cc1 (centres undefined)	3	i	1	i	8.5*	i	10	i
CCOC(=O)c1sc(NC(=O)C2CC(=O)N(c3ccccc3OC)C2)nc1C (centres undefined)	5	·	4	i	·	·	·	·
SMILES	IDE act	CHT block	IDE cell inh	TMEM16A act	CHT PAM	TMEM16A inh	CHT activ conf	HEK293 MP dye
CC(Sc1ccc(Cl)cc1)C(=O)Nc1ccccc1-c1ccccc1 (centres undefined)	5	i	3	i	7*	i	35*	i
COc1ccc(OC)c(NC(=O)CCn2ccnc2)c1	1	i	3	i	i	i	·	·
COc1ccc(NS(=O)(=O)c2ccc(C)c(NC(=O)NC3CCCCC3)c2)cc1	8	i	2	i	i	i	·	·
O=C(CN1C(=O)c2cccc3cccc1c23)N1CCc2ccccc2C1	0	i	8	i	i	i	·	·
COC(=O)CN1C(c2ccc(OC)cc2)=Nc2ccc(Cl)cc2C1c1ccccc1 (centres undefined)	2	i	-3	i	i	i	·	·
O=C(Nc1cc(S(=O)(=O)N2CCOCC2)ccc1Cl)c1ccc(=O)[nH]c1	4	·	·	i	·	·	·	·
COc1ccc2c(c1)c(C(=O)CN1CCOCC1)c(C)n2C	3	i	-1	i	i	i	38*	-37*
COc1ccc(-c2c[n+]3c(n2-c2ccccc2)CCCCC3)cc1	5	i	0	i	i	i	·	·
CC(C)[C@H](NC(=O)N1CCn2c1nc1ccccc12)C(=O)N1CCCCC1	4	i	0	i	i	i	·	·
COc1ccc2occ(C(=O)c3coc4ccc(O)c(CN(C)C)c34)c2c1	4	i	2	i	7.6*	i	32*	-36*
Cc1cc(C)n2nc(C(=O)N/N=C/c3ccc(O)cc3)nc2n1	2	i	-1	i	6.5*	i	30*	-24*
O=C(NCC(c1ccco1)N1CCCC1)c1ccccc1Sc1ccc(C(F)(F)F)cc1[N+](=O)[O-] (centres undefined)	4	i	1	i	i	i	26*	i
CCOc1ccc(S(=O)(=O)N2CCCCC2)cc1NC(=O)C1CSC2(C)CCC(=O)N12 (centres undefined)	-1	i	1	i	i	i	26*	i
CCOc1ccc(NC2=C(OC)C(=O)c3ccccc3C2=O)cc1	4	i	-1	i	i	i	14*	-67*
Cc1ccc(S(=O)(=O)N(C)/N=C/c2ccc(N(C)C)cc2)cc1	1	i	0	i	i	i	·	·
Cc1cc(Cl)ccc1OC(C)C(=O)NCCCCc1ccccc1 (centres undefined)	1	i	-4	i	i	i	·	·
